Hit rate of the full screen: of about 5,500 compounds, about 2,000 (36%) were called active. Inconclusive results (about 18%) are left out. Cut-off read from the data, not from the text of the source: active = normalized growth mostly below about 0.91 (no sharp cut-off); inconclusive = no clear call, values can overlap the other calls; inactive = mostly above about 0.92. Some of the results follow.
Assay: chemical genetic growth profiling, strain panel (AID 1159580);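 note: tested at 20 µM; growth read once vehicle control cultures reached saturation at 30 °C; 1 = growth at the plate median or of vehicle wells; lower values mean less growth of the strain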
Conditions: growth OD

Measured: normalized growth

CC[C@H](C)C(=O)O[C@H]1C[C@@H](C)C=C2C=C[C@H](C)[C@H](CC[C@@H]3C[C@@H](O)CC(=O)O3)[C@H]21
inactive: S. cerevisiae deletion strains, locus YJR075W, strain HOC1, active compounds read low 0.997 | S. cerevisiae deletion strains, locus YKL009W, strain mrt4, active compounds read low 0.959 | S. cerevisiae deletion strains, locus YKL068W, active compounds read low 0.988 | S. cerevisiae deletion strains, locus YKL085W, strain MDH1 (second series), active compounds read low 0.993 | S. cerevisiae deletion strains, locus YKL085W, strain MDH1, active compounds read low 0.993 | S. cerevisiae deletion strains, locus YKL160W, strain elf1, active compounds read low 1 | S. cerevisiae deletion strains, locus YKL190W, strain CNB1, active compounds read low 0.992 | S. cerevisiae deletion strains, locus YKR001C, strain vps1, active compounds read low 0.986 | S. cerevisiae deletion strains, locus YKR026C, strain gcn3, active compounds read low 0.999 | S. cerevisiae deletion strains, locus YKR091W, strain srl3, active compounds read low 1 | S. cerevisiae deletion strains, locus YLL001W, strain dnm1, active compounds read low 1.02 | S. cerevisiae deletion strains, locus YLL026W, active compounds read low 1.01 | S. cerevisiae deletion strains, locus YLL041C, strain sdh2, active compounds read low 1 | S. cerevisiae deletion strains, locus YLR027C, strain aat2, active compounds read low 1.01 | S. cerevisiae deletion strains, locus YLR039C, strain RIC1, active compounds read low 0.971 | S. cerevisiae deletion strains, locus YLR058C, strain SHM2, active compounds read low 0.957 | S. cerevisiae deletion strains, locus YLR102C, strain apc9, active compounds read low 0.994 | S. cerevisiae deletion strains, locus YLR113W, strain HOG1, active compounds read low 1 | S. cerevisiae deletion strains, locus YLR221C, strain rsa3, active compounds read low 1.01 | S. cerevisiae deletion strains, locus YLR258W, strain gsy2, active compounds read low 1.01 | S. cerevisiae deletion strains, locus YLR262C, strain YPT6 (second series), active compounds read low 1.11 | S. cerevisiae deletion strains, locus YLR262C, strain YPT6, active compounds read low 0.916 | S. cerevisiae deletion strains, locus YLR268W, strain sec22, active compounds read low 1.06 | S. cerevisiae deletion strains, locus YLR320W, strain mms22, active compounds read low 0.992 | S. cerevisiae deletion strains, locus YLR330W, strain CHS5, active compounds read low 0.969 | S. cerevisiae deletion strains, locus YLR342W, strain FKS1 (second series), active compounds read low 0.968 | S. cerevisiae deletion strains, locus YLR342W, strain FKS1, active compounds read low 1 | S. cerevisiae deletion strains, locus YLR357W, strain rsc2, active compounds read low 0.908 | S. cerevisiae deletion strains, locus YLR370C, strain arc18, active compounds read low 1.02 | S. cerevisiae deletion strains, locus YLR371W, strain rom2, active compounds read low 0.982 | S. cerevisiae deletion strains, locus YLR384C, strain iki3, active compounds read low 1.01 | S. cerevisiae deletion strains, locus YLR418C, strain cdc73, active compounds read low 0.908 | S. cerevisiae deletion strains, locus YML016C, strain PPZ1, active compounds read low 0.977 | S. cerevisiae deletion strains, locus YML032C, strain rad52, active compounds read low 1.01 | S. cerevisiae deletion strains, locus YML120C, strain ndi1, active compounds read low 1.01 | S. cerevisiae deletion strains, locus YML124C, strain tub3, active compounds read low 0.98 | S. cerevisiae deletion strains, locus YMR058W, strain fet3, active compounds read low 1 | S. cerevisiae deletion strains, locus YMR078C, strain ctf18, active compounds read low 0.987 | S. cerevisiae deletion strains, locus YMR125W, strain sto1, active compounds read low 0.984 | S. cerevisiae deletion strains, locus YMR129W, active compounds read low 1.01 | S. cerevisiae deletion strains, locus YMR205C, strain PFK2, active compounds read low 1 | S. cerevisiae deletion strains, locus YMR223W, strain ubp8, active compounds read low 0.948 | S. cerevisiae deletion strains, locus YMR231W, strain pep5, active compounds read low 0.998 | S. cerevisiae deletion strains, locus YMR263W, strain SAP30, active compounds read low 0.987 | S. cerevisiae deletion strains, locus YMR307W, strain GAS1, active compounds read low 0.984 | S. cerevisiae deletion strains, locus YNL067W, strain RPL9B, active compounds read low 1.01 | S. cerevisiae deletion strains, locus YNL071W, strain lat1, active compounds read low 1.01 | S. cerevisiae deletion strains, locus YNL128W, strain TEP1, active compounds read low 0.97 | S. cerevisiae deletion strains, locus YNL153C, strain GIM3, active compounds read low 1.02 | S. cerevisiae deletion strains, locus YNL183C, strain NPR1, active compounds read low 0.939 | S. cerevisiae deletion strains, locus YNL209W, strain ssb2, active compounds read low 1.01 | S. cerevisiae deletion strains, locus YNL233W, strain BNI4, active compounds read low 1.01 | S. cerevisiae deletion strains, locus YNL248C, strain rpa49, active compounds read low 1.01 | S. cerevisiae deletion strains, locus YNL250W, strain rad50, active compounds read low 0.958 | S. cerevisiae deletion strains, locus YNL271C, strain bni1, active compounds read low 0.994 | S. cerevisiae deletion strains, locus YNL298W, strain CLA4, active compounds read low 0.99 | S. cerevisiae deletion strains, locus YNL307C, strain MCK1, active compounds read low 0.948 | S. cerevisiae deletion strains, locus YNL322C, strain KRE1 (second series), active compounds read low 1.02 | S. cerevisiae deletion strains, locus YNL322C, strain KRE1, active compounds read low 0.986 | S. cerevisiae deletion strains, locus YNR049C, strain mso1, active compounds read low 1.01 | S. cerevisiae deletion strains, locus YNR052C, strain pop2, active compounds read low 0.999 | S. cerevisiae deletion strains, locus YOL006C, strain TOP1, active compounds read low 0.953 | S. cerevisiae deletion strains, locus YOL012C, strain htz1 0.797 | S. cerevisiae deletion strains, locus YOL147C, strain pex11, active compounds read low 0.986 | S. cerevisiae deletion strains, locus YOR001W, strain rrp6, active compounds read low 1.02 | S. cerevisiae deletion strains, locus YOR061W, strain CKA2, active compounds read low 0.964 | S. cerevisiae deletion strains, locus YOR069W, strain VPS5, active compounds read low 0.981 | S. cerevisiae deletion strains, locus YOR070C, strain gyp1, active compounds read low 1 | S. cerevisiae deletion strains, locus YOR080W, strain dia2, active compounds read low 0.998 | S. cerevisiae deletion strains, locus YOR083W, strain WHI5, active compounds read low 1 | S. cerevisiae deletion strains, locus YOR106W, strain vam3, active compounds read low 0.99 | S. cerevisiae deletion strains, locus YOR136W, strain idh2, active compounds read low 0.98 | S. cerevisiae deletion strains, locus YOR144C, strain elg1, active compounds read low 0.993 | S. cerevisiae deletion strains, locus YOR184W, strain ser1, active compounds read low 0.94 | S. cerevisiae deletion strains, locus YOR231W, strain MKK1, active compounds read low 0.983 | S. cerevisiae deletion strains, locus YOR265W, strain rbl2, active compounds read low 1.01 | S. cerevisiae deletion strains, locus YOR270C, strain vph1, active compounds read low 0.881 | S. cerevisiae deletion strains, locus YOR290C, strain snf2, active compounds read low 1.02 | S. cerevisiae deletion strains, locus YOR316C, strain cot1, active compounds read low 0.993 | S. cerevisiae deletion strains, locus YPL051W, strain arl3, active compounds read low 0.999 | S. cerevisiae deletion strains, locus YPL055C, strain LGE1, active compounds read low 0.939 | S. cerevisiae deletion strains, locus YPL078C, strain atp4, active compounds read low 1.01 | S. cerevisiae deletion strains, locus YPL106C, strain sse1, active compounds read low 1.06 | S. cerevisiae deletion strains, locus YPL240C, strain hsp82, active compounds read low 1.01 | S. cerevisiae deletion strains, locus YPL241C, strain CIN2, active compounds read low 0.979 | S. cerevisiae deletion strains, locus YPL256C, strain CLN2, active compounds read low 1.02 | S. cerevisiae deletion strains, locus YPR119W, strain clb2, active compounds read low 0.986 | S. cerevisiae deletion strains, locus YPR141C, strain kar3, active compounds read low 0.971 | S. cerevisiae deletion strains, locus YPR163C, strain tif3, active compounds read low 0.995 | S. cerevisiae deletion strains, locus YPR167C, strain met16, active compounds read low 0.99 | S. cerevisiae deletion strains, strain wtn01, active compounds read low 1.01 | S. cerevisiae strains, strain wild type, active compounds read low 0.963

From PubChem BioAssay AID1159580 (chemical genetic matrix, 2015)
